Measurements reported in PubChem BioAssay AID1159606 (Sanford-Burnham Center for Chemical Genomics, 2016).
Out of some 360,000 compounds screened, about 7,300 (2%) were called active. No stated cut-off is given here; in the data, active means inhibition above about 50%; inactive means the rest. The sample as a whole holds a higher share of actives than the screen did.

Assay: blockers of TWEAK-induced Fn14 reporter activity – luciferase reporter cells, uHTS, primary screen (AID 1159606)
Conditions: TWEAK-stimulated Fn14 reporter cells, luciferase luminescence, 8 h; at 10 µM; stronger effect = higher value

inhibition, active:
COc1cccc2c1C(=O)c1c(O)c3c(c(O)c1C2=O)CC(O)(C(C)=NNC(=O)c1ccc(Cl)c(Cl)c1)CC3OC1CC(N)C(O)C(C)O1 (stereo not given) 100%
O=c1oc2ccccc2cc1-c1cn(-c2ccccc2)c(=S)[nH]1 107%
CCc1ccc(-c2nc(SCC(=O)NC3CCCC3)n[nH]2)cc1 66.6%
Cc1nn(-c2ccccc2)c(Cl)c1/C=C/C(=O)c1ccc(O)cc1 57.3%
O=C(NCCCO)c1cc2c([nH]c3ccccc32)c(-c2ccc(F)cc2)n1 54.8%
O=C1c2ccccc2C(Nc2ccc3c(c2)OCCO3)N1Cc1ccco1 (stereo not given) 70.9%
COc1cc(CC(=O)Nc2nc(-c3ccc(F)c(F)c3)cs2)cc(OC)c1OC 60.3%

inhibition, inactive:
COc1ccc(CCc2nc(-c3cccs3)no2)cc1 -31.5%
O=C(COC(=O)c1ccc(O)cc1O)c1ccc2c(c1)OCCO2 -18.5%
COc1ccc([C@H]2[C@H](C(C)=O)N3N=Cc4ccccc4C3C23C(=O)OC(C)(C)OC3=O)cc1 (stereo not given in full) 10.5%
COc1cc(OC)cc(C(=O)NCCSCc2ccc(Cl)cc2)c1 0.23%
Cc1cc(C)cc(NC(=S)NCCc2c[nH]c3ccccc23)c1 7.03%
COc1ccc(C(C#N)Nc2ccccc2C)cc1 (stereo not given) -0.99%
Cc1nn(-c2ccc(F)cc2)c(Cl)c1/C=C(/CCC(=O)O)c1nc2ccccc2s1 -0.77%
COCCCNC(=O)CNC(=O)c1nn(-c2ccc(OC)cc2)c(=O)c2ccccc12 23.9%
Cc1cc(C)n2nc(C(=O)Nc3cccc(S(=O)(=O)N4CCOCC4)c3)nc2n1 -5.76%
CC(C)[C@@H]1NC(=O)c2cc([N+](=O)[O-])cc(I)c2NCCC[C@@H](C(=O)NC(CC(=O)O)C(N)=O)NC(=O)[C@H](CO)NC1=O (stereo not given in full) -9.29%
Cc1nnc(SC(C(=O)Nc2cc(Cl)cc(Cl)c2)c2ccccc2)[nH]c1=O (stereo not given) -1.44%
CN1CCN(c2ccc(NC(=O)c3ccc4c(c3)OCCO4)cc2Cl)CC1 17.5%
CCc1ccc(Oc2coc3cc(OC(=O)c4cc5ccccc5oc4=O)ccc3c2=O)cc1 -16.7%
COc1cc(/C=C/C(=O)OCC(=O)Nc2cccc(Oc3ccccc3)c2)ccc1O 14.2%
O=C(NCCc1ccc(F)cc1)c1n[nH]c2ccccc12 -18.2%
Cc1cc(Cl)ccc1-c1nc(NCCN(C)C)nc2ccsc12 -11.1%
CCN(CC)c1ncnc2c1ncn2[C@H]1CN(Cc2cccs2)C[C@@H](CO)O1 -23.3%
O=C(Nc1ccn(Cc2ccccc2F)n1)c1ccc(COc2ccc(Cl)cc2Cl)o1 33.4%
Cc1cc(C(=O)COc2ccccc2Cl)c(C)n1C1CC1 -10.6%
CCOc1cc(/C=N/NC(=O)OC)ccc1OCCSc1ccc(Cl)cc1 10.4%
C/C(=N\NC(=O)c1ccc(C)cc1)C1C(=O)c2ccccc2C1=O -2.62%
CC1CCc2sc3nc(N4CCN(CCO)CC4)n4ncnc4c3c2C1 (stereo not given) -63.4%
COC(=O)c1ccc2nc(-c3ccc(C)cc3)c(Cc3ccc(OC)cc3C)n2c1 -18.1%
